Measured values published in PubChem BioAssay (EPA / NIEHS).
Active and inactive are the calls of the source. The calls were made as follows: active = hit-call score of the fitted dose curve at least 0.9, where 1 is the maximum; inactive = score below 0.9.

Columns and labels:
Conditions in all cases: mRNA level, 48 h; actives raise or lower the signal
[1] = read-out: growth arrest and DNA damage 45 (GADD45A), GADD45A (gene 1647); experiment: LTEA_HepaRG_GADD45A: Life Technologies and Expression Analysis (LTEA) Assay for growth arrest and DNA damage 45 (GADD45A) using HepaRG (AID 2283458)
Outline: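 Eight-point concentration-response in HepaRG cells: 48 h chemical exposure, 0.5% DMSO vehicle, top dose 100 uM. Normalized qRT-PCR mRNA readout with bidirectional fitting relative to DMSO.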

[2] = read-out: Forkhead box O3 (FOXO3), FOXO3 (gene 2309); experiment: LTEA_HepaRG_FOXO3: Life Technologies and Expression Analysis (LTEA) Assay for Forkhead box O3 (FOXO3) using HepaRG (AID 2283459)
Outline: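 Gene-expression endpoint: FOXO3 transcript level by qRT-PCR in HepaRG cultures treated 48 h with chemicals up to 100 uM (half-log, 0.5% DMSO vehicle).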

[3] = read-out: ABC Transporter (ABCB1), ABCB1 (gene 5243); experiment: LTEA_HepaRG_ABCB1: Life Technologies and Expression Analysis (LTEA) Assay for ABC Transporter (ABCB1) using HepaRG (AID 2283460)
Outline: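 Human liver HepaRG line treated 48 h with up to 100 uM compound (eight half-log points, 0.5% DMSO); ABCB1 mRNA change fitted bidirectionally against DMSO controls.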

[4] = read-out: growth arrest and DNA damage 45 (GADD45B), GADD45B (gene 4616); experiment: LTEA_HepaRG_GADD45B: Life Technologies and Expression Analysis (LTEA) Assay for growth arrest and DNA damage 45 (GADD45B) using HepaRG (AID 2283461)
Outline: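 Values are bidirectional concentration-response fits against 0.5% DMSO controls. Underlying data: qRT-PCR mRNA levels in human HepaRG liver cells treated 48 h in serum-free induction medium, eight concentrations topping at 100 uM.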

[5] = read-out: ABC Transporter (ABCC3), ABCC3 (gene 8714); experiment: LTEA_HepaRG_ABCC3: Life Technologies and Expression Analysis (LTEA) Assay for ABC Transporter (ABCC3) using HepaRG (AID 2283462)
Outline: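 Differentiated HepaRG liver cells receive test chemicals at eight concentrations (max 100 uM) for 48 h. Expression of ABCC3 is quantified by qRT-PCR against ACTB, GAPDH and POLR2A, and activity is fitted in both directions against the DMSO control.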

[6] = read-out: ABC Transporter (ABCB11), ABCB11 (gene 8647); experiment: LTEA_HepaRG_ABCB11: Life Technologies and Expression Analysis (LTEA) Assay for ABC Transporter (ABCB11) using HepaRG (AID 2283463)
Outline: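 Using HepaRG cultures held in 0.5% DMSO, chemicals were tested at half-log dilutions from 100 uM for 48 h. Induction or suppression of ABCB11 mRNA, normalized to ACTB, GAPDH and POLR2A, was fitted bidirectionally against vehicle.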

[7] = read-out: ABC Transporter (ABCC2), ABCC2 (gene 1244); experiment: LTEA_HepaRG_ABCC2: Life Technologies and Expression Analysis (LTEA) Assay for ABC Transporter (ABCC2) using HepaRG (AID 2283464)
Outline: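 Gene expression of ABCC2 was determined by qRT-PCR in HepaRG cells exposed 48 h to chemicals (highest 100 uM, half-log dilutions). Activity was fitted in both directions relative to 0.5% DMSO vehicle.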

[8] = read-out: Broad substrate specificity ATP-binding cassette transporter ABCG2 (Homo sapiens) (UniProt Q9UNQ0); experiment: LTEA_HepaRG_ABCG2: Life Technologies and Expression Analysis (LTEA) Assay for ABC Transporter (ABCG2) using HepaRG (AID 2283465)
Outline: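 Gene expression of ABCG2 in HepaRG liver cells is quantified by qRT-PCR following 48 h exposure across an eight-point series topping at 100 uM. Values come from bidirectional fitting relative to DMSO vehicle.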

[9] = read-out: ATP-citrate lyase (ACLY), ACLY (gene 47); experiment: LTEA_HepaRG_ACLY: Life Technologies and Expression Analysis (LTEA) Assay for ATP-citrate lyase (ACLY) using HepaRG (AID 2283466)
Outline: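 ACLY expression changes in human HepaRG liver cells are quantified by qRT-PCR after 48 h exposure to test chemicals (maximum 100 uM, half-log steps). Values are fitted in both directions relative to 0.5% DMSO vehicle.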

[10] = read-out: Peroxisomal acyl-coenzyme A oxidase 1 (ACOX1) gene, ACOX1 (gene 51); experiment: LTEA_HepaRG_ACOX1: Life Technologies and Expression Analysis (LTEA) Assay for Peroxisomal acyl-coenzyme A oxidase 1 (ACOX1) gene using HepaRG (AID 2283467)
Outline: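 Human HepaRG hepatic cultures, 48 h treatment with test chemicals up to 100 uM. ACOX1 expression read by qRT-PCR relative to 0.5% DMSO vehicle.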

[11] = read-out: Alkaline Phosphatase, Placental (ALPP) gene, ALPP (gene 250); experiment: LTEA_HepaRG_ALPP: Life Technologies and Expression Analysis (LTEA) Assay for Alkaline Phosphatase, Placental (ALPP) gene using HepaRG (AID 2283468);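 as to AC50: ALPP transcript by TaqMan qRT-PCR normalized to ACTB GAPDH and POLR2A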
Outline: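 Expression of ALPP was quantified by qRT-PCR against three housekeeping genes in human HepaRG cultures treated for 48 h with an eight-point concentration series up to 100 uM. Activity in either direction was fitted relative to 0.5% DMSO.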

[12] = read-out: Bcl-2 (BAD) gene, BAD (gene 572); experiment: LTEA_HepaRG_BAD: Life Technologies and Expression Analysis (LTEA) Assay for Bcl-2 (BAD) gene using HepaRG (AID 2283469)
Outline: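 Activity values reflect up- or down-regulation of BAD mRNA in human HepaRG hepatic cells treated 48 h in serum-free medium, with eight-point half-log dosing capped at 100 uM and 0.5% DMSO vehicle.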

[13] = read-out: Bcl-2 (BAX) gene, BAX (gene 581); experiment: LTEA_HepaRG_BAX: Life Technologies and Expression Analysis (LTEA) Assay for Bcl-2 (BAX) gene using HepaRG (AID 2283470)
Outline: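 Human HepaRG cells treated in duplicate for 48 h across eight concentrations (max 100 uM, 0.5% DMSO); BAX expression measured by qRT-PCR.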

[14] = read-out: adenosine kinase (ADK) gene, ADK (gene 132); experiment: LTEA_HepaRG_ADK: Life Technologies and Expression Analysis (LTEA) Assay for adenosine kinase (ADK) gene using HepaRG (AID 2283471)
Outline: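 Following 48 h exposure of HepaRG cells in 0.5% DMSO (top concentration 100 uM, duplicate wells), ADK mRNA induction or suppression was measured by qRT-PCR, normalised to ACTB/GAPDH/POLR2A, and fitted bidirectionally relative to vehicle.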

[15] = read-out: BCL2L11 (gene 10018); experiment: LTEA_HepaRG_BCL2L11: Life Technologies and Expression Analysis (LTEA) Assay for Bcl-2 (BCL2L11) gene using HepaRG (AID 2283473)
Outline: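 Cells were plated, cultured 48 h, switched to serum-free induction medium, then dosed in duplicate for 48 h at eight half-log concentrations up to 100 uM. Lysates underwent RNA isolation and TaqMan qRT-PCR; gain or loss versus DMSO was fitted.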

[16] = read-out: Apolipoprotein A-V (APOA5) gene, APOA5 (gene 116519); experiment: LTEA_HepaRG_APOA5: Life Technologies and Expression Analysis (LTEA) Assay for Apolipoprotein A-V (APOA5) gene using HepaRG (AID 2283474)
Outline: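 Human liver HepaRG cells are treated 48 h with test chemicals (100 uM top, half-log dilutions, 0.5% DMSO). APOA5 mRNA induction or loss is measured by qRT-PCR relative to vehicle.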

[17] = read-out: Apoptosis regulator Bcl-2 (Homo sapiens) (UniProt P10415); experiment: LTEA_HepaRG_BCL2: Life Technologies and Expression Analysis (LTEA) Assay for Bcl-2 gene using HepaRG (AID 2283475);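 also: BCL2 transcript by TaqMan qRT-PCR normalised to ACTB GAPDH and POLR2A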
Outline: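 Each chemical was tested in duplicate on HepaRG cultures held in serum-free induction medium for 48 h, highest concentration 100 uM with half-log dilutions. Transcript levels came from multiplexed qRT-PCR, normalised to housekeeping genes; activity was scored in either direction relative to DMSO.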

[18] = read-out: Bcl-2 (BID) gene, BID (gene 637); experiment: LTEA_HepaRG_BID: Life Technologies and Expression Analysis (LTEA) Assay for Bcl-2 (BID) gene using HepaRG (AID 2283476)
Outline: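 Assay used HepaRG hepatic cells treated 48 h in serum-free medium with half-log dilutions from 100 uM. Endpoint: BID mRNA, qRT-PCR, normalized to ACTB/GAPDH/POLR2A.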

[19] = read-out: Caspase-3 (Homo sapiens) (UniProt P42574); experiment: LTEA_HepaRG_CASP3: Life Technologies and Expression Analysis (LTEA) Assay for cysteine-aspartic acid protease (CASP3) using HepaRG (AID 2283477)
Outline: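 In HepaRG liver cells dosed for 48 h at up to 100 uM (eight-point, duplicate), CASP3 expression changes are scored by qRT-PCR. Activity is fitted in both directions with 0.5% DMSO as baseline.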

[20] = read-out: Alpha-fetoprotein (AFP) gene, AFP (gene 174); experiment: LTEA_HepaRG_AFP: Life Technologies and Expression Analysis (LTEA) Assay for Alpha-fetoprotein (AFP) gene using HepaRG (AID 2283472);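 as to AC50: AFP transcript by TaqMan qRT-PCR normalized to ACTB GAPDH and POLR2A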
Outline: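 Measures AFP mRNA change in HepaRG after 48 h chemical exposure (8 half-log concentrations, highest 100 uM, 0.5% DMSO). Fold change relative to DMSO, fitted in both directions.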

Sequence of Broad substrate specificity ATP-binding cassette transporter ABCG2 (Homo sapiens) (Q9UNQ0 whole entry, looked up): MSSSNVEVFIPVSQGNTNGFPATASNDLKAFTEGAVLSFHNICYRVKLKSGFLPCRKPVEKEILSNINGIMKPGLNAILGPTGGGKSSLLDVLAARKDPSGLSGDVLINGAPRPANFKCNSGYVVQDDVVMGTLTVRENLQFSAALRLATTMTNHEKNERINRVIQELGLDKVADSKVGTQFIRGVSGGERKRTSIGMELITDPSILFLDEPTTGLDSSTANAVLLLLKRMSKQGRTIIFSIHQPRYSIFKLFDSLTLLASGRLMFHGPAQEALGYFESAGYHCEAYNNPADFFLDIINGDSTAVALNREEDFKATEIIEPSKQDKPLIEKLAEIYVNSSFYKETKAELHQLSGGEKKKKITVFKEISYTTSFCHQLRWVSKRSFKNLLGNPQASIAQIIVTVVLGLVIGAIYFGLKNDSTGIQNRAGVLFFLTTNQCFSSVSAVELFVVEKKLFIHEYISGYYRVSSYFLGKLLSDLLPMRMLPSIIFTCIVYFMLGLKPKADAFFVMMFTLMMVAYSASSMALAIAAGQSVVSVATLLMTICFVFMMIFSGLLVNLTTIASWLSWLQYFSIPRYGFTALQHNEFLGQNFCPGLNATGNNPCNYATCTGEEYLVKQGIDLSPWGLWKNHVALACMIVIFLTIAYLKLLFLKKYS
Sequence of Apoptosis regulator Bcl-2 (Homo sapiens) (P10415 whole entry, looked up): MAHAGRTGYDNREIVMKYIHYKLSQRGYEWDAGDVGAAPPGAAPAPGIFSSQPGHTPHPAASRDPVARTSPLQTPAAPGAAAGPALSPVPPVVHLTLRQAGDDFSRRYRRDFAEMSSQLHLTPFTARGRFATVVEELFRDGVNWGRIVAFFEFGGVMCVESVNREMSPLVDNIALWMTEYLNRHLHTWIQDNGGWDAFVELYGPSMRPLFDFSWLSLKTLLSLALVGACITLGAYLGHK
Sequence of Caspase-3 (Homo sapiens) (P42574 whole entry, looked up): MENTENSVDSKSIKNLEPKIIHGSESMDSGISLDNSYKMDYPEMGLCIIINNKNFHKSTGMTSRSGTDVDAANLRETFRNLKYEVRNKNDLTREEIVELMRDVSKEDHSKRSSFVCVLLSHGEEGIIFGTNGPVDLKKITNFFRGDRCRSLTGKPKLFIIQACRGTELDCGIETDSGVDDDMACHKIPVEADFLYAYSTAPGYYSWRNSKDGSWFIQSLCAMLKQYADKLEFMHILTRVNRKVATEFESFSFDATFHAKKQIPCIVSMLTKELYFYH

Cc1cc(C)c(O)c(C)c1
outcome [1]: inactive | outcome [2]: inactive | outcome [3]: inactive | outcome [4]: inactive | outcome [5]: inactive | outcome [6]: inactive | AC50 [7]: 26.8 µM (active) | outcome [8]: inactive | outcome [9]: inactive | outcome [10]: inactive | outcome [11]: inactive | outcome [12]: inactive | outcome [13]: inactive | outcome [14]: inactive | outcome [15]: inactive | outcome [16]: inactive | outcome [17]: inactive | outcome [18]: inactive | outcome [19]: inactive

CCCOc1sc(C(=O)N2CCC(c3cc(CN)ccc3F)CC2)c(C)c1Br
outcome [1]: inactive | outcome [2]: inactive | outcome [3]: inactive | outcome [4]: inactive | outcome [5]: inactive | outcome [6]: inactive | outcome [7]: inactive | outcome [8]: inactive | outcome [9]: inactive | outcome [10]: inactive | outcome [11]: inactive | outcome [12]: inactive | outcome [13]: inactive | outcome [14]: inactive | outcome [20]: inactive | outcome [15]: inactive | outcome [16]: inactive | outcome [17]: inactive | AC50 [18]: 0.0539 µM (active) | outcome [19]: inactive

O=c1c(-c2ccc(O)cc2)coc2cc(O)ccc12
outcome [1]: inactive | outcome [2]: inactive | outcome [3]: inactive | outcome [4]: inactive | outcome [5]: inactive | outcome [6]: inactive | outcome [7]: inactive | outcome [8]: inactive | outcome [9]: inactive | outcome [10]: inactive | outcome [11]: inactive | outcome [12]: inactive | outcome [13]: inactive | outcome [14]: inactive | outcome [20]: inactive | outcome [15]: inactive | outcome [16]: inactive | outcome [17]: inactive | outcome [18]: inactive | outcome [19]: inactive

CN1CCC[C@H]1c1cccnc1
outcome [1]: inactive | outcome [2]: inactive | outcome [3]: inactive | outcome [4]: inactive | outcome [5]: inactive | outcome [6]: inactive | outcome [7]: inactive | outcome [8]: inactive | outcome [9]: inactive | AC50 [10]: 12.6 µM (active) | outcome [11]: inactive | outcome [12]: inactive | outcome [13]: inactive | outcome [14]: inactive | outcome [15]: inactive | outcome [16]: inactive | outcome [17]: inactive | outcome [18]: inactive | outcome [19]: inactive

NC(=O)N(O)[C@@H]1C=C[C@H](Oc2cccc(Oc3ccc(F)cc3)c2)C1
AC50 [1]: 64 µM (active) | outcome [2]: inactive | outcome [3]: inactive | outcome [4]: inactive | AC50 [5]: 21.1 µM (active) | AC50 [6]: 68 µM (active) | AC50 [7]: 82.5 µM (active) | AC50 [8]: 34.9 µM (active) | AC50 [9]: 22.7 µM (active) | AC50 [10]: 65.1 µM (active) | AC50 [11]: 3.76 µM (active) | outcome [12]: inactive | AC50 [13]: 64.5 µM (active) | outcome [14]: inactive | AC50 [15]: 12.3 µM (active) | AC50 [16]: 37.7 µM (active) | AC50 [17]: 73.9 µM (active) | outcome [18]: inactive | outcome [19]: inactive

CC#C[C@]1(O)CC[C@H]2[C@@H]3CCC4=CC(=O)CCC4=C3[C@@H](c3ccc(N(C)C)cc3)C[C@@]21C
AC50 [1]: 72.6 µM (active) | AC50 [2]: 91.2 µM (active) | AC50 [3]: 26.9 µM (active) | AC50 [4]: 12 µM (active) | outcome [5]: inactive | AC50 [6]: 24.7 µM (active) | AC50 [7]: 2.42 µM (active) | AC50 [8]: 29.8 µM (active) | AC50 [9]: 79.1 µM (active) | outcome [10]: inactive | AC50 [11]: 15.7 µM (active) | AC50 [12]: 25.4 µM (active) | AC50 [13]: 27.6 µM (active) | AC50 [14]: 80.6 µM (active) | AC50 [20]: 23.7 µM (active) | AC50 [15]: 27.3 µM (active) | AC50 [16]: 29.7 µM (active) | AC50 [17]: 19 µM (active) | AC50 [18]: 6.74 µM (active) | AC50 [19]: 27.4 µM (active)

CCc1nn(C2CCCCC2)c2cc(C3(C#N)CCC(C(=O)O)CC3)ccc12 (configuration not stated)
AC50 [1]: 77.6 µM (active) | outcome [2]: inactive | AC50 [3]: 12.4 µM (active) | outcome [4]: inactive | outcome [5]: inactive | AC50 [6]: 82.8 µM (active) | outcome [7]: inactive | AC50 [8]: 13 µM (active) | AC50 [9]: 25.5 µM (active) | outcome [10]: inactive | AC50 [11]: 50 µM (active) | outcome [12]: inactive | AC50 [13]: 50 µM (active) | outcome [14]: inactive | AC50 [20]: 64 µM (active) | AC50 [15]: 8.54 µM (active) | AC50 [16]: 77.4 µM (active) | AC50 [17]: 74.3 µM (active) | outcome [18]: inactive | outcome [19]: inactive
